# Test results: PubChem BioAssay (EPA / NIEHS)
# Activity calls are given as the source filed them. How the source made its calls: active means hit-call score of the fitted dose curve at least 0.9, where 1 is the maximum; inactive means score below 0.9.
# Experiments:
# Conditions in all cases: actives raise or lower the signal
# [1] = CEETOX_H295R_11DCORT_noMTC: CeeTox H295R High-throughput Steroidogenesis Assay for 11-Deoxycortisol (11DCORT), maximum tolerated concentration (MTC) filtered results only (AID 2283911)
# In short: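 Readout is 11-deoxycortisol in culture medium by reverse-phase HPLC with MS/MS, after 48 h chemical treatment of forskolin-primed H295R cells. Values are relative to DMSO and unfiltered for cytotoxicity.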
# [2] = CEETOX_H295R_CORTISOL_noMTC: CeeTox H295R High-throughput Steroidogenesis Assay for Cortisol, maximum tolerated concentration (MTC) filtered results only (AID 2283916)
# In short: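 H295R adrenal cells were pre-stimulated 48 h with 10 uM forskolin, then exposed 48 h to test chemical in 0.1% DMSO. Medium cortisol was measured by MTBE extraction and HPLC-MS/MS; bidirectional fit versus DMSO, concentrations not MTC-filtered.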
# [3] = CEETOX_H295R_CORTIC_noMTC: CeeTox H295R High-throughput Steroidogenesis Assay for Corticosterone (CORTIC), maximum tolerated concentration (MTC) filtered results only (AID 2283917)
# In short: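 Forskolin-stimulated (10 uM, 48 h) H295R cells are dosed 48 h with chemical in DMSO (0.1% final); corticosterone change is quantified by HPLC-MS/MS and fitted bidirectionally against DMSO, unfiltered for MTT-derived MTC.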
# [4] = CEETOX_H295R_DOC_noMTC: CeeTox H295R High-throughput Steroidogenesis Assay for DOC, maximum tolerated concentration (MTC) filtered results only (AID 2283918)
# In short: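 H295R cells prestimulated 48 h with 10 uM forskolin, then exposed 48 h to test chemical (0.1% DMSO final). Medium 11-deoxycorticosterone extracted with MTBE, quantified by HPLC-MS/MS; bidirectional fit versus DMSO, concentrations not MTC-filtered.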
smiles,measurement,setting,value
CCCCCCCCCCOC(=O)c1ccccc1C(=O)OCCCCCCCC,AC50,[1],45.7 µM (active)
same,outcome,[2],inactive
same,outcome,[3],inactive
same,AC50,[4],33.3 µM (active)
